According to PubChem BioAssay:
Several values for one entry are separate records, joined by “and”; a condition that tells them apart may be missing. Identical values can stand only once. Activity calls are given as the source filed them.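 The calls were made as follows, unless noted: active = inhibition at or above 50% relative to wild type and mutant plate controls; inactive = inhibition below 50%.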

How the values were obtained:
[1] = inhibitors of TNFa-induced NFkB p65 translocation, primary screen, imaging, HUVEC, MLSMR starter and 10KST1 sets (AID 438;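 active = inhibition above 20% together with a positive visual image hit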;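 also: compound added about 3h40 before a 20 min TNFalpha stimulation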;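 as to inhibition: signal is the nuclear over cytoplasmic p65 intensity ratio per well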); details: HUVEC TNFa-induced p65 nuclear translocation; cell count: measured here: nuclei count (cytotoxicity indicator), at 2.08 µM; inhibition: at 2 µM, stronger effect = higher value, 0% TNFa-plus-vehicle, 100% no-TNFa wells
[2] = inhibitors of mutant huntingtin aggregation, primary screen, imaging, exon1htt(103Q)mCFP cells, high-content imaging (AID 483;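 active = visual image review flags a hit and inhibition of aggregation exceeds 20%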;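 also: compound exposure lasted 3 days before fixation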;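 as to nuclei count: percent of the per-plate median nuclei count of sample wells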); details: exon1htt(103Q)mCFP cell line, aggregate imaging, at 2 µM; inhibition of aggregation: stronger effect = higher value; nuclei count: measured here: cell count, toxicity
[3] = inhibitors of E-selectin induction by TNFa, primary screen, imaging, HUVEC, immunofluorescence, MLSMR starter and 10KST1 sets (AID 487;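 active = visually confirmed hit in the image check and inhibition above 20%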;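 as to inhibition: signal is fraction of cell area covered by stained E-selectin grains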;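 as to nuclei count: 100% = median nuclei count of all wells on the same plate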); details: HUVEC TNFalpha-induced E-selectin immunofluorescence imaging, at 2 µM; inhibition: stronger effect = higher value; nuclei count: measured here: cell number, toxicity
[4] = DUSP6 inhibitors restoring Erk phosphorylation by chemical complementation, primary imaging in DUSP6-transfected HeLa (AID 609;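 active = compounds giving at least 50% inhibition in the cell-based MKP-3 phosphatase rescue imaging test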;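 as to inhibition: phospho-Erk level distribution per well compared with pooled transfected vehicle control wells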); details: HeLa MKP-3 transfected, phospho-Erk imaging KS statistic, at 10 µM, cells stimulated with TPA for 15 min
[5] = biological target: Dual specificity protein phosphatase 6 (Homo sapiens) (UniProt Q16828); experiment: as above; details: HeLa MKP-3 transfected, phospho-Erk imaging KS statistic; at 10 µM; stronger effect = higher value; cells stimulated with TPA for 15 min
[6] = biological target: Voltage-gated potassium channel subunit beta-2 (Rattus norvegicus) (UniProt P62483); experiment: KvBeta enzyme negative modulators, primary screen, biochemical, NADPH fluorescence (AID 622;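 active = fluorescence slope higher than the sample average by over 3 SD, cut at about -0.22 in these data, passing the limit was not always enough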;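 also: slope of raw intensity against log time taken from 70 to 1610 s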); details: recombinant KvBeta, 4-cyanobenzaldehyde reduction, at 10 µM, stronger effect = higher value
[7] = biological target: Voltage-gated potassium channel subunit beta-2 (Rattus norvegicus) (UniProt P62483); experiment: KvBeta positive modulators, primary screen, biochemical, NADPH fluorescence (AID 623;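 active = NADPH fluorescence slope more negative than the mean of all samples by about 3 SD, 99.7% confidence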;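 also: fluorescence intensity change per second fitted from 20 to 320 s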); details: Recombinant KvBeta, NADPH fluorescence decrease slope, 10 min; at 10 µM; stronger effect = lower value
[8] = biological target: Alpha-2C adrenergic receptor (Homo sapiens) (UniProt P18825); experiment: modulators of alpha2C/GIRK thallium flux, primary screen, cell-based, HEK293 alpha2C/GIRK1/2 (AID 624;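 active = fluorescence slope after compound addition differing from the mean of all screened samples at 99.7% confidence, in either direction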;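 also: slope of fluorescence ratio to pre-addition baseline per second over 15 to 24 s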); details: thallium flux BTC fluorescence, at 10 µM, actives lie on both sides
[9] = inhibitors of larval lipid processing in zebrafish, primary screen, whole organism, PED6 fluorescence, gall bladder and intestine (AID 686;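 active = a full or partial loss of lipid-probe fluorescence in the fish gall bladder, intestine or both, judged by eye; inactive = no fluorescence loss, or compound toxic to the fish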;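 also: larvae 5 to 7 days old with five fish per well; signal comes from phospholipase A2 cleavage of quenched PED6 carried via bile; overnight exposure to compound and PED6 before scoring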); details: Zebrafish larvae PED6 lipid processing, fluorescence scoring; screened at 20 µM (by protocol)
[10] = inhibitors of Chlamydomonas gravitaxis, primary screen, whole organism, Chlamydomonas reinhardtii, WT vs cilia-less mutant, absorbance, 96-well (AID 463189); details: OD600 absorbance, 2 days, at 10 µM, stronger effect = higher value;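 also: 0% = wild type cc124 cells in DMSO and 100% = ciliumless bld1 mutant cells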
[11] = inhibitors of Sendai virus-induced IRF3 signaling, primary screen, TLR/RLR signaling modifier project, cell-based, Sendai virus stimulus, luciferase, 10K MLSCN set (AID 602276;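 active = inhibition at or above 50% at 10 µM; inactive = inhibition below 50%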;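 also: firefly luciferase from ISG56 promoter only with Renilla not read in this screen; 0% = Sendai virus plus DMSO and 100% = medium plus DMSO without virus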); details: HEK293 RL24 IRF3 luciferase reporter, at 10 µM, stronger effect = higher value
[12] = inhibitors of poly I:C-induced TLR3 signaling, primary screen, cell-based, poly I:C stimulus, luciferase, 10K MLSCN set (AID 602277;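 active = inhibition of the reporter signal at or above 50%; inactive = inhibition below 50%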); details: HEK293-TLR3 RL24 IRF3 luciferase reporter, at 10 µM, stronger effect = higher value
[13] = measured here: cell density z-score
[14] = measured here: nuclear c-Myc green intensity z-score
[15] = measured here: nuclear pErk red intensity z-score, stronger effect = higher value

Chain of Voltage-gated potassium channel subunit beta-2 (Rattus norvegicus) (P62483 whole entry, looked up): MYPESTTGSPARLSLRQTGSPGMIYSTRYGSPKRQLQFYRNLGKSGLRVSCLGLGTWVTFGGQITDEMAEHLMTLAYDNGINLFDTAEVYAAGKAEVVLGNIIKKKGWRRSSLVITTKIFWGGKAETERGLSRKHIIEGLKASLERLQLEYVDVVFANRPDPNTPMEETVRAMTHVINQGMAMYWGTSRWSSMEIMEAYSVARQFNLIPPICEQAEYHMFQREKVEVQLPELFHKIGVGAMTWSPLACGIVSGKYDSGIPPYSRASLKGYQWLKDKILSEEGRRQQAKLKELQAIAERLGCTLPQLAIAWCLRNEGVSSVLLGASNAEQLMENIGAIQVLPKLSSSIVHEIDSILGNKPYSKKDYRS
Chain of Alpha-2C adrenergic receptor (Homo sapiens) (P18825 whole entry, looked up): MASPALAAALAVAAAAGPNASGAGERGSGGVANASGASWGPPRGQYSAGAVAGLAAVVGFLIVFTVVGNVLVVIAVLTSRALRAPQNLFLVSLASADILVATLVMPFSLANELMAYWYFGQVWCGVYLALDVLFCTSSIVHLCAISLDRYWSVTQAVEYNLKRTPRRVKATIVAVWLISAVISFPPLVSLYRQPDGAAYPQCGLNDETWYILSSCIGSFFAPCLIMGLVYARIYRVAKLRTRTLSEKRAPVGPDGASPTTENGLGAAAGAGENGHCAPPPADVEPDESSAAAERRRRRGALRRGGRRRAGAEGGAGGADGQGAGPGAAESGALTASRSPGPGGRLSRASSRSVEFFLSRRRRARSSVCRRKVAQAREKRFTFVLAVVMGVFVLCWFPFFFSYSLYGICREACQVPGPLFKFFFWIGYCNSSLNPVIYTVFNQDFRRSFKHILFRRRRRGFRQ
Chain of Dual specificity protein phosphatase 6 (Homo sapiens) (Q16828 whole entry, looked up): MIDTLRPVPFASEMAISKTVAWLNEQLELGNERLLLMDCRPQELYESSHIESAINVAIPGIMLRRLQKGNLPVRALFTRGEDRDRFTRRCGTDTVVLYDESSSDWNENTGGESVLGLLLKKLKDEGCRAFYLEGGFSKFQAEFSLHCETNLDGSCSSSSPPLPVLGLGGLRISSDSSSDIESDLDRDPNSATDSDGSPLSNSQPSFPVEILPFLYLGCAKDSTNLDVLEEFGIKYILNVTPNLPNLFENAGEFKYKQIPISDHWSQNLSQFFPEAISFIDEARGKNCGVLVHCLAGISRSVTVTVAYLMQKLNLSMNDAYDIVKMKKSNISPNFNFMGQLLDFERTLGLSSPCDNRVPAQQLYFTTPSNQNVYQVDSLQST

Structure (SMILES)	cell count [1]	inhibition [1]	inhibition of aggregation [2]	nuclei count [2]	inhibition [3]	nuclei count [3]	z-score [4, 13]	z-score [4, 14]	z-score [4, 15]	inhibition [5]	fluorescence slope [6]	NADPH fluorescence slope [7]	slope [8]	outcome [9]	inhibition [10]	inhibition [11]	inhibition [12]
Cc1csc(NC(=O)CSc2nsc(SCC(=O)Nc3nc(C)cs3)c2C#N)n1	655	-10.4% (inactive)	12.2% (inactive)	105%	-15.8% (inactive)	141%	-1.33	0.375	-0.579	6.51% (inactive)	-0.37 (inactive)	-3.7e-05 (inactive)	0.00462 (inactive)	inactive	2.21% (inactive)	-8.75% (inactive)	-83.6% (inactive)
COc1ccc(-n2c(SCC(N)=O)nc3sc4c(c3c2=O)CCN(C)C4)cc1	537	-5.6% (inactive)	32% (inactive)	58%	-51.4% (inactive)	134%	-0.15	1.95	-0.53	-2.69% (inactive)	-0.305 (inactive)	-1.8e-06 (inactive)	0.00454 (inactive)	inactive	-8.09% (inactive)	-4.01% (inactive)	0.612% (inactive)
COc1ccc(C2CNC(=O)C2)cc1OC1CCCC1 (configuration not stated)	595	-1.7% (inactive)	-10.3% (inactive)	97.8%	-59.8% (inactive)	124%	-1.08	-0.0715	0.178	3.45% (inactive)	-0.507 (inactive)	-0.000115 (inactive)	0.00579 (inactive)	inactive	0.165% (inactive) and 12.7% (inactive)	15.5% (inactive)	0.301% (inactive)
CO[C@H]1C[C@@H]2CC[C@@H](C)[C@@](O)(O2)C(=O)C(=O)N2CCCC[C@H]2C(=O)O[C@H]([C@H](C)C[C@@H]2CC[C@@H](O)[C@H](OC)C2)CC(=O)[C@H](C)C=C(C)[C@@H](O)[C@@H](OC)C(=O)[C@H](C)C[C@H](C)C=CC=CC=C1C	629	-23.5% (inactive)	3.4% (inactive)	97%	-63% (inactive)	106%	0.947	0.453	0.871	19.2% (inactive)	-0.462 (inactive)	-3.4e-05 (inactive)	0.00536 (inactive)	inactive	44.3% (inactive)	21.8% (inactive)	43.8% (inactive)
CCC(c1c(C)n(C)n(-c2ccccc2)c1=O)c1c(C)n(C)n(-c2ccccc2)c1=O	550	-4.3% (inactive)	27.5% (inactive)	89.2%	-51.3% (inactive)	125%	-0.849	-0.188	-0.348	3.66% (inactive)	-0.488 (inactive)	-0.000154 (inactive)	0.00494 (inactive)	inactive	5% (inactive)	17.6% (inactive)	17.1% (inactive)
CC(=O)Nc1ccccc1O	675	0.8% (inactive)	14.1% (inactive)	106%	-84.6% (inactive)	121%	-0.0756	0.873	-0.0939	7.39% (inactive)	-0.439 (inactive)	-5.7e-05 (inactive)	0.00449 (inactive)	inactive	-2.47% (inactive)	13.6% (inactive)	37.8% (inactive)
CCCCc1c(O)nc(SCCN(C)C)n(-c2ccccc2)c1=O	326	-8.8% (inactive)	2.2% (inactive)	94.9%	-40.2% (inactive)	96.4%	-1.09	2.21	0.182	12.3% (inactive)	-0.438 (inactive)	-0.000152 (inactive)	0.00653 (inactive)	inactive	-12.4% (inactive)	7.92% (inactive)	1.23% (inactive)
COC(=O)c1cc(S(=O)(=O)N2CCOCC2)c(N2CCOCC2)cc1N1CCOCC1	427	-5.9% (inactive)	5% (inactive)	118%	-21.7% (inactive)	129%	-1.77	-0.115	0.265	-1.75% (inactive)	-0.409 (inactive)	-0.000135 (inactive)	0.00461 (inactive)	inactive	23.9% (inactive)	4.03% (inactive)	11% (inactive)
Cc1nc(/N=C(\N)Nc2ccccc2)nc2ccccc12	304	2.5% (inactive)	-14% (inactive)	103%	-112% (inactive)	110%	0.361	0.688	0.354	-0.624% (inactive)	-0.38 (inactive)	2.3e-05 (inactive)	0.0057 (inactive)	inactive	7.3% (inactive)	-6.34% (inactive)	-21.7% (inactive)
CSc1ccc2c(c1)N(CCC1CCCCN1C)c1ccccc1S2 (configuration not stated)	643	-2.7% (inactive)	4.7% (inactive)	89.1%	-54.8% (inactive)	119%	0.315	3.44	1.46	-4.44% (inactive)	-0.555 (inactive)	-5.2e-05 (inactive)	0.00348 (inactive)	inactive	77.2% (active) and 160% (active)	32% (inactive)	30% (inactive)
Cn1c(=O)c2c3c(sc2n2c(SCC(=O)c4ccc(Cl)cc4)nnc12)COC(C)(C)C3	673	-9.1% (inactive)	-12.3% (inactive)	105%	2.7% (inactive)	143%	-0.121	0.129	-1.03	-3.98% (inactive)	-0.53 (inactive)	-1.3e-05 (inactive)	0.00419 (inactive)	inactive	0.223% (inactive)	6.06% (inactive)	10.6% (inactive)
CCN(CC)c1ncc(C)c(=O)[nH]1	410	-19.3% (inactive)	-26.9% (inactive)	121%	-44.9% (inactive)	111%	0.304	-0.433	-0.0626	-2.69% (inactive)	-0.541 (inactive)	-8.2e-05 (inactive)	0.00493 (inactive)	inactive	31.2% (inactive)	22.3% (inactive)	22% (inactive)
CCCCC[C@H](O)/C=C/[C@H]1C=CC(=O)[C@@H]1C/C=C\CCCC(=O)O	543	-11.1% (inactive)	16% (inactive)	84.8%	-33.9% (inactive)	110%	1.78	-0.725	-0.854	7.39% (inactive)	-0.458 (inactive)	-5.4e-05 (inactive)	0.00837 (inactive)	inactive	5.58% (inactive)	-2.27% (inactive)	25% (inactive)
CCN(CC)CCOC(=O)C1(C2CCCCC2)CCCCC1	520	-11.3% (inactive)	17.1% (inactive)	96%	-57.3% (inactive)	118%	-0.235	-0.682	1.64	-6.41% (inactive)	-0.494 (inactive)	-5.1e-05 (inactive)	0.00415 (inactive)	inactive	-2.13% (inactive) and -31% (inactive)	10.2% (inactive)	38.4% (inactive)
O=C1N[C@@H](Cc2cnc[nH]2)C(=O)N2CCC[C@@H]12	563	-1.5% (inactive)	17.2% (inactive)	95.1%	-32% (inactive)	119%	-1.25	0.0399	-0.395	-0.493% (inactive)	-0.516 (inactive)	-4.6e-05 (inactive)	0.0041 (inactive)	inactive	10.3% (inactive)	16.7% (inactive)	33.3% (inactive)
CC1CCc2cc(F)cc3c(O)c(C(=O)Nc4cnccn4)c(=O)n1c23 (configuration not stated)	457	-7.7% (inactive)	3.8% (inactive)	99.3%	-40.6% (inactive)	99.4%	0.762	0.74	0.103	17.5% (inactive)	-0.351 (inactive)	2e-05 (inactive)	0.0057 (inactive)	inactive	-9.12% (inactive)	13.2% (inactive)	21.7% (inactive)
NC(N)=NS(=O)(=O)c1ccc(N)cc1	630	0.4% (inactive)	9.4% (inactive)	99.7%	-107% (inactive)	136%	0.695	-0.407	-0.348	14.6% (inactive)	-0.497 (inactive)	-7.4e-05 (inactive)	0.00546 (inactive)	inactive	-2.06% (inactive)	18.4% (inactive)	34.4% (inactive)
CCN(CCCc1ccccc1)CCCc1ccccc1	633	-10.9% (inactive)	-6.3% (inactive)	95.6%	-92.8% (inactive)	132%	-0.00243	0.557	-0.117	9.37% (inactive)	-0.514 (inactive)	-3.6e-06 (inactive)	0.00419 (inactive)	inactive	128% (active)	16.6% (inactive)	29.6% (inactive)
CC(C)(C)n1cnc2cc(NS(=O)(=O)c3ccc(Br)cc3)ccc21	543	-1.5% (inactive)	-9.9% (inactive)	99.9%	-37% (inactive)	108%	0.246	1.31	-0.322	-5.26% (inactive)	-0.373 (inactive)	2.9e-05 (inactive)	0.00461 (inactive)	inactive	-15% (inactive)	15.5% (inactive)	13.8% (inactive)
NS(=O)(=O)c1ccc(C(=O)O)cc1	662	-3.9% (inactive)	7.9% (inactive)	106%	-60.6% (inactive)	124%	1.84	-0.0127	-1.63	31.1% (inactive)	-0.499 (inactive)	3.5e-06 (inactive)	0.00388 (inactive)	inactive	24.6% (inactive)	-11.5% (inactive)	-18% (inactive)
O=C(O)c1cc(-c2ccccc2)nc2ccccc12	572	-5.1% (inactive)	-4.1% (inactive)	92.2%	-66.9% (inactive)	121%	0.461	0.0575	-0.708	-0.493% (inactive)	-0.459 (inactive)	-5.4e-05 (inactive)	0.00561 (inactive)	inactive	-8.89% (inactive)	5.39% (inactive)	34.2% (inactive)
